Values joined by “and” are separate entries in the source; they are usually repeats but may differ in a detail not shown here. Equal entries are not always repeated. The whole screen tested about 260,000 compounds, of which about 1,500 (0.58%) were called active. Not shown: some 5% with an inconclusive outcome.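 Rule for the calls: active = inhibition above a set limit at one or more doses, reproduced on every date tested; inconclusive = results disagree between test dates, or hit never tested in dose response; inactive = the rest.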 Not all results are given here. Measured potencies and affinities stand elsewhere.
Target: Virion infectivity factor (Human immunodeficiency virus type 1 group M subtype B (isolate BH10)) + Virion infectivity factor (Human immunodeficiency virus type 1 group M subtype B (isolate BRU/LAI)) + Virion infectivity factor (Human immunodeficiency virus type 1 group M subtype B (isolate PCV12)) + Virion infectivity factor (Human immunodeficiency virus type 1 group M subtype B (isolate HXB2)) + DNA dC->dU-editing enzyme APOBEC-3G (Homo sapiens) (UniProt P69720+P69721+P69722+P69723+Q9HC16)
Assay: HIV-1 Vif–A3G interaction blockers – biochemical, TR-FRET, GST-Vif 1-94, biotin-A3G peptide, dose response retest, primary screen (AID 1117319);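 note: Vif residues 1-94 fused to GST binding biotinylated APOBEC3G peptide 110-148; 0% = full assay without inhibitor and 100% = GST in place of GST-Vif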
Settings: TR-FRET GST-Vif / biotin-A3G peptide binding; active compounds read high

inhibition, inactive:
COC(=O)C(CC(=O)c1ccc(Cl)cc1)c1ccc(C(C)C)cc1 (configuration not stated) 10.5%
O=C(CCCl)N(Cc1nc2ccccc2c(=O)[nH]1)Cc1cccs1 -7.06%
CC(C)NC(=O)N(Cc1ccccc1)Cc1cccs1 -1.49%
CN(CC(=O)Nc1cccc(F)c1)C(=O)c1ccccc1OCCOc1ccccc1 2.96%
O=C(NNC(=O)c1ccccc1C(=O)O)c1cc2ccccc2o1 19%
CC(=O)Nc1ccc(NC(=O)c2ccc(-c3ccc([N+](=O)[O-])cc3)o2)cc1 -7.43%
O=C(NNC(=O)c1cc2ccccc2o1)c1ccc(F)cc1 -2.65%
C=CCNC(=O)c1ccc(-c2ccc([N+](=O)[O-])cc2)o1 16.1%
CC1CCN(c2ccccc2NC(=S)NC(=O)C(C)(C)C)CC1 -4.59%
COc1ccc2c(CC(=O)NNC(=O)c3cccs3)coc2c1 5.01%
CCCC(C(=O)NC(C)(C)C)N(Cc1ccccc1)C(=O)c1snc(C(N)=O)c1N (configuration not stated) 3.36%
Cc1nn(Cc2ccc(Cl)cc2Cl)c(C)c1NC(=O)c1nn(C)cc1Cl -2.6%
O=C(CCc1ccccc1)Nc1ccc(NS(=O)(=O)c2ccccc2)cc1 0.68%
Cc1c[n+]([O-])cc(C)c1[N+](=O)[O-] -3.91%
O=C(CCN1CCN(CCO)CC1)Nc1ccc(OCc2ccccc2)cc1 -0.21%
c1cc2c(cc1CN1CCOCC1)OCO2 11.3%
CC1(C)CC(=O)C2=C(C1)NCN(Cc1ccccc1)C2 0.39%
O=C(OCC(=O)N1CCCC1)c1c2c(nc3ccccc13)CCCCC2 -4.27%
NNC(=O)C1C(O)CCC2CN3CCc4c([nH]c5ccccc45)C3CC21 (configuration not stated) -9.7%
C[C@@H]1ON(C)[C@H]2C[C@H]3c4[nH]c5ccccc5c4CCN3C[C@@H]12 -1.4%
Cc1ccnc(NS(=O)(=O)c2cc([N+](=O)[O-])ccc2C)c1 -2.19%
Cc1ccc(C2=N/C(=C\c3ccc(F)cc3)C(=O)N2)cc1 -3.34%
COc1ccc(/C=C2\N=C(c3ccccc3Cl)NC2=O)cc1 3.99%
O=c1/c(=C/c2ccco2)sc2n1CN(c1cccc(Br)c1)CN=2 32.9%
Brc1cccc(-c2nnco2)c1 -2.5%
O=C(CCc1nc2ccccc2c(=O)[nH]1)OCc1ccc(-c2ccccc2)cc1 -13.5%
CCc1ccc2c(c1)C(=O)CCC2 -0.54%
O=C(CN1CCCCC1)NCCNC(=O)CN1CCCCC1 -5.6%
Cc1ccc2c(c1)c1c3n2CCN(C(=O)CN2CCN(C)CC2)C3CCC1 (configuration not stated) -1.2%
Cc1ccc2c(c1)c1c3n2CCN(C(=O)C2CC2)C3CCC1 (configuration not stated) 14.1%
COC(=O)c1ccc2c(c1)SC1=C(CCCC1=O)N2 20.1%
CNCc1ccccc1OCc1ccc(F)cc1 -4.9%
CCC(C)[C@@H](C(=O)Nc1ccc(OC)c(OC)c1)N1Cc2ccccc2C1=O (some centres not stated) 3.88%
CC(C(=O)Nc1ccc2c(c1)OCCO2)N1Cc2ccccc2C1=O (configuration not stated) 7.84%
N#C/C(C(N)=O)=C1/CCc2ccccc2N1 -2.65%
N#CC(C(N)=O)=C1CCC2(CC1)OCCCCO2 3.27%
Cc1noc(C)c1S(=O)(=O)Nc1ccc2c(c1)C(=O)N([C@@H](C)CO)C[C@@H](C)[C@@H](CN(C)CC1CCCCC1)OCCCC[C@@H](C)O2 2.32%
C[C@@H]1CCCCO[C@H](CN(C)Cc2ccc(C(F)(F)F)cc2)[C@@H](C)CN([C@H](C)CO)C(=O)c2cc(NS(=O)(=O)c3cn(C)cn3)ccc2O1 -0.57%
CCOC(=O)c1c(C)nc(C)c(C(=O)OCC)c1-c1cccc(N)c1 -1.65%
CC(C)n1c(SCC(=O)Nc2nc3ccccc3s2)nc2c1c(=O)n(C)c(=O)n2C 10.6%
NS(=O)(=O)c1cc(Br)c2c(c1)S(=O)(=O)NCN2 -0.53%
CCOC(=O)N1CCC(N(CCN(C)C)C(=S)Nc2cccc(Cl)c2C)CC1 -1.98%
O=C1NN(c2ccccc2)C(=O)/C1=C/c1ccc(-c2ccc(Cl)c(C(=O)O)c2)o1 -2.97%
Cc1ccc(N2NC(=O)/C(=C/c3ccc(-c4ccc(Cl)c(C(=O)O)c4)o3)C2=O)cc1 0.99%
CCOc1ccc2[nH]c(=O)c(CN(CCO)C(=O)c3ccc(OC)c(OC)c3)cc2c1 -0.38%
CCN(C(=O)COC(=O)c1cnc(C)cn1)c1c(N)n(Cc2ccccc2)c(=O)[nH]c1=O 2.12%
O=c1cc(-c2ccc(O)cc2)oc2cc(O[C@@H]3O[C@H](CO)[C@@H](O)[C@H](O)[C@H]3O[C@@H]3OC[C@](O)(CO)[C@H]3O)cc(O)c12 6.15%
O=c1cc(-c2ccc(O)c(O)c2)oc2ccc3ccccc3c12 10.7%
O=c1cc(-c2ccc(O)c(O)c2)oc2cc(O)cc(O)c12 15.6%
COc1c(O)cc2oc(-c3ccc(O)cc3)cc(=O)c2c1O 19.4%
COc1ccc(CNC(=O)CCC(=O)N2CCN(S(=O)(=O)c3cc([N+](=O)[O-])ccc3C)CC2)cc1 -6.42%
CN(C)c1ncc(/C=C2/C(=O)NC(=S)N(C3CCCCC3)C2=O)cn1 1.75%
CCOc1ccc(CCNS(=O)(=O)c2ccc3c(c2)oc(=O)n3C)cc1OCC 13.6%
c1ccc(CN2CCc3[nH]c4ccccc4c3C2)cc1 -5.69%
CC(C)CC(=O)N1CCN(C(=O)c2cccc(F)c2)CC1 -7.36%
COc1ccc(OCC(O)CN(C)C(=O)/C=C/c2cccc([N+](=O)[O-])c2)cc1 (configuration not stated) -4.1%
O=c1oc(/C=C/c2ccccc2)nc2sc3c(c12)CCC3 70.5%
COc1ccc(/C=C/c2nc3sc4c(c3c(=O)o2)CCC4)cc1 -1.87%
CCc1ccccc1OCC(=O)OCC(=O)N1CC(=O)Nc2ccccc21 -5.84%
CS(=O)(=O)N(CC(=O)NCc1ccc2c(c1)OCO2)C1CCCCC1 -13.6%
COc1cccc(/C=N/N2CCOCC2)c1O 2.44%
Oc1ccccc1C=NN1CCCCCC1 -3.73%
O=C1c2ccccc2C(=O)N1/N=C/c1ccc(O)c(O)c1 29.1%
Oc1cccc(/C=N/N2CCCCC2)c1O -5.32%
CCN(CC)c1ccc(/C=N/N2C(=O)c3ccccc3C2=O)c(O)c1 19.7%
CCN(CC)c1ccc(/C=N/N2CCOCC2)c(O)c1 -1.22%
CCC(=O)C1CCCN(C(=O)CCc2nnc(C3(c4ccc(Cl)cc4)CCC3)o2)C1 (configuration not stated) 8.39%
CCC(C)(C(=O)NC1CCCC1)N(C(=O)c1ccccn1)c1ccc(C)cc1 (configuration not stated) 5.82%
CC(=O)Nc1cccc(C(=O)OCC(=O)NNC(=O)c2cccs2)c1 -1.93%
Cc1ccc(C2(C)NC(=O)N(CC(=O)Nc3nc(-c4ccccn4)cs3)C2=O)cc1 (configuration not stated) 0.48%
COc1ccccc1OCC(=O)NCC(C)NC(=O)COc1ccccc1OC (configuration not stated) 5.26%
COc1ccc(-c2cn(-c3ccc(C)cc3)c(=O)n2CC(=O)Nc2cccc(F)c2)cc1 7.83%
CCOc1cccc2sc(N(CCCN(C)C)C(=O)Cc3ccccc3)nc12 3.08%
CCc1c(C)sc(NC(=O)OC)c1C(N)=O -10.3%
CCc1c(C)sc(NC(=O)OC)c1C(=O)N1CCOCC1 -5.04%
OC(COCc1ccccc1)CN1CCCC1 (configuration not stated) 1.73%
COc1ccc2oc(C(=O)c3ccccc3)c(NC(=O)CN3CCN(C)CC3)c2c1 1.78% and 5.75%
